In the library only some 1.6% were active in any assay of this set; here they are far more common.
PREPL inh: PREPL enzyme inhibitors, primary screen, biochemical, fluorescence polarization; recombinant PREPL, fluorescence polarization activity-based probe; inhibition, % at 5.96 µM; 320,000 compounds, 0.68% hits; AID 2751, 2010;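 also: 0% = enzyme with DMSO and 100% = wells lacking enzyme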
VLA-4 inh: inhibition in human VLA-4 binding assay, primary screen, VLA-4 allosteric modulator project, MLPCN library, flow cytometry, VLA-4 expressing cells; inhibition, % (about 7 µM as worked out from the volumes in the protocol); 330,000 compounds, 0.2% hits; Integrin alpha-4 (Homo sapiens), P13612; ligand binding flow cytometry; in the data active = inhibition above about 50%
Pemphigus Ab inh: inhibitors of pemphigus antibody binding to DSG3, primary screen, biochemical, bead-based, flow cytometry, scFv-GFP; Desmoglein-3 (Homo sapiens), P32926; DSG3-coupled beads, scFv-anti-DSG3-GFP binding; stronger effect = lower value; binding (percent of control), % at 10 µM; 310,000 compounds, 0.48% hits; AID 588358, 2011;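 active = binding more than 3 SD below its plate's average and above zero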
JMJD2C inh: inhibitors of GASC-1 histone demethylase, primary screen, biochemical, fluorescence, DELFIA europium; inhibition, % at 2.35 µM; AID 2099, 2009; Lysine-specific demethylase 4C (Homo sapiens), Q9H3R0; 330,000 compounds, 0.069% hits; GST-JMJD2C(1-420) H3K9me3 demethylation;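 active = more than half of a compound's replicate wells show inhibition beyond 50%, single wells judged on their own value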;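 also: signal counts dimethyl H3K9 product captured on neutravidin plate; 0% = median of DMSO wells and 100% = 0.3 times that DMSO median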
GRK2 inh: compounds blocking aptamer binding on GRK2 – biochemical, human GRK2, bead flow cytometry, HTS, primary screen; FAM-aptamer displacement from GRK2; inhibition of aptamer binding, % at 10 µM; 330,000 compounds, 0.59% hits; AID 488847, 2010;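 active = inhibition of aptamer binding above 40%, roughly 3 SD of noise, on plates passing a quality check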;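 also: median bead fluorescence of bound FAM aptamer so fluorescent compounds give negative values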
Target sequence (P25098 whole entry, looked up): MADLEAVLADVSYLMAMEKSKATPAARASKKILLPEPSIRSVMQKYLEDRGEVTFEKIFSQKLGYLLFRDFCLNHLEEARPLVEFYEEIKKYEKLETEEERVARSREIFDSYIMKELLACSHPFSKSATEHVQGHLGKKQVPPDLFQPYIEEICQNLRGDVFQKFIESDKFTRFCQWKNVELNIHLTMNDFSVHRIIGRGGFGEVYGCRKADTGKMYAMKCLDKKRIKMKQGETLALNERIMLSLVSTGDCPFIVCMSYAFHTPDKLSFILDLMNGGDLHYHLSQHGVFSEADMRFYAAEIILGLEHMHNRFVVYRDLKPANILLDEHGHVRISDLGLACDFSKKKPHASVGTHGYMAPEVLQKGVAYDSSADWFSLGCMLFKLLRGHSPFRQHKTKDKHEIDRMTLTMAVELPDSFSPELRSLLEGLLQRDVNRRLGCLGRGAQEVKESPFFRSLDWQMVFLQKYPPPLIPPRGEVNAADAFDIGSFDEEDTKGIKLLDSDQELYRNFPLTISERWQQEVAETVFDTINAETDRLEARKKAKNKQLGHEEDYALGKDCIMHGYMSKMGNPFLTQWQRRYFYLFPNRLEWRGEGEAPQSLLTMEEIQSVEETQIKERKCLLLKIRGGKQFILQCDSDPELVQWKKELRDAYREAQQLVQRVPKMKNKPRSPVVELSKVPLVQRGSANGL
PREPL confirm: human PREPL enzyme inhibitors, confirmation, biochemical, fluorescence polarization; shares compounds with PREPL inh; recombinant PREPL, fluorescence polarization activity probe; inhibition, % at 5.96 µM; 2,000 compounds, 67% hits; AID 2803, 2010;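 also: 0% = protein with DMSO and 100% = wells lacking protein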
The depositor's hits bear a star; i = inactive; · = no result given. Rule as the data show it, unless noted: active = inhibition above about 43%; inactive = the rest.

SMILES	PREPL inh	VLA-4 inh	Pemphigus Ab inh	JMJD2C inh	GRK2 inh	PREPL confirm
COCCN1C=C2C(=O)C(C)(OC(=O)CCC(=O)OC)C(=O)C(Br)=C2C=C1c1ccc(OC)cc1 (stereo not drawn)	64*	-20	89	2	7	36
COc1ccc(-c2csc(NC(=O)CS(=O)(=O)c3ccc(F)cc3)n2)cc1OC	4	21	106	-2	0	·
CCc1ccc(Nc2n[n+](-c3ccccc3)c(-c3ccc(N(CC)CC)cc3)s2)cc1	64*	i	342	-1	0	68*
Fc1ccc(CNc2ccc(N3CCN(Cc4ccccc4)CC3)cc2)cc1	46*	2	98	3	0	40
Clc1cccc(-c2ccc(C3Nc4cccc5cccc(c45)N3)o2)c1	49*	-11	99	·	3	61*
COc1nc(NCCN2CCOCC2)nc(Nc2ccc([N+](=O)[O-])cc2)n1	47*	-3	99	1	4	41
COc1ccc(NCc2nn(CC(=O)c3ccc(Br)cc3)c3[n+]2CCCCC3)cc1	51*	-1	·	-10	0	55*
CCO[C@H]1OC(C(=O)N2CCN(Cc3ccc4c(c3)OCO4)CC2)=C[C@@H](c2csc3ccccc23)[C@@H]1CCCO	54*	20	97	0	0	46*
C#CCOCCOCCOCCNc1nc(N2CCN(C(=O)[C@H](Cc3cc4ccccc4[nH]3)n3cc([C@@H](N)Cc4ccc(O)cc4)nn3)CC2)nc(N2CCN(C(=O)[C@H](Cc3cc4ccccc4[nH]3)n3cc([C@@H](N)CC(C)C)nn3)CC2)n1	·	·	115	·	·	·
CCOC(=O)c1cnc(-n2nc(C)cc2C)nc1NCCc1ccccc1	58*	3	·	-2	0	54*
COc1ccccc1-c1nnc2sc(-c3ccc(N(C)C)cc3)nn12	52*	23	82	3	4	48*
Cc1cc[n+](CC(=O)c2ccccc2)c2ccccc12	60*	-6	103	-4	9	21
COc1cc(/C=N/N=C(N)N)ccc1OCc1ccccc1Cl	49*	-8	111	-10	0	48*
Cc1ccc(-c2csc(=Nc3cccnc3)n2CCCn2ccnc2)cc1C	47*	11	102	1	·	57*
CN1CCN(c2nc3c(c(=O)n(C)c(=O)n3C)n2CCSc2nc3ccccc3s2)CC1	45*	-3	·	·	0	34
Nc1c(C(=O)NC2CCCC2)c2nc3ccccc3nc2n1N	44*	-9	96	-5	0	30
O=C(NCC1CCCN(Cc2ccc3c(c2)OCCO3)C1)c1ccc2c(c1)OCO2 (stereo not drawn)	6	-1	105	-3	0	·
COc1ccc2c(c1)[nH]c1c(N3CCN(Cc4ccc5c(c4)OCO5)CC3)ncnc12	67*	0	100	-6	0	64*
O=C(CCc1nc2ccccc2c(=O)[nH]1)NNC(=O)COc1ccc(Br)cc1	-3	1	106	-2	1	·
COC(=O)c1cccnc1-n1c(=O)c2cccnc2n(Cc2ccc([N+](=O)[O-])cc2)c1=O	18	3	104	-9	2	·
Cn1c(=O)n(C)c2cc([N+](=O)[O-])c(N3CCN(C(=O)C(C)(C)C)CC3)cc21	1	5	106	-6	0	·
COCc1cc(CN2CCCC2)c(O)c2ncccc12	8	7	123	9	3	·
Cc1ccc(S(=O)(=O)NCCC(=O)Nc2ccc(Cl)c(Cl)c2)cc1	-56	17	79	3	8	·
Cc1ccc(N=Cc2cccc(O)c2O)c(C)c1	56*	7	·	3	2	7
OCC1CCCCN1CCNCc1cn[nH]c1-c1cccc2ccccc12 (stereo not drawn)	44*	4	104	-1	0	43
SMILES	PREPL inh	VLA-4 inh	Pemphigus Ab inh	JMJD2C inh	GRK2 inh	PREPL confirm
Cc1ccc(Nc2nc(-c3c(C)nc4ncccn34)cs2)cc1	51*	15	98	7	1	45*
CCOC(=O)/C(C#N)=C\c1ccc(N2CCN(C/C=C/c3ccccc3)CC2)cc1	51*	-11	107	-3	3	46*
O=C1OC[C@H]2CCCN2C(=O)[C@@H](CC(=O)N(CCO)Cc2ccccc2)C/C=C\C[C@@H]1Cc1ccc(F)cc1	28	10	101	-1	0	·
CNC(=O)CSc1nc2nn(-c3ccccc3)c(=O)c-2c2n1CCCCC2	18	-2	103	14	4	·
NC(=O)COC(=O)C1c2ccccc2Oc2ccccc21	1	-12	408	-11	5	·
CCc1ccc(OCC(=O)N2CCN(c3ccccn3)CC2)c(Br)c1	-27	1	·	4	1	·
COc1ccc2nc3cc(Cl)ccc3c(Nc3cc(CN4CCCC4)c(O)c(CN4CCCC4)c3)c2n1	64*	17	·	1	0	54*
Cc1ccc(OCCn2cc(/C=N/NC(=O)c3ccncc3)c3ccccc32)cc1	52*	-3	117	2	0	65*
COc1ccc(CCNC(=O)c2cc3c(=O)n4ccccc4nc3n(CCN3CCOCC3)c2=N)cc1	39	-120	103	9	0	·
CC(=O)Nc1ccc(NC(=O)CCSCCc2ccccn2)cc1	0	15	99	4	0	·
CCN(CC)c1ccc(-c2nc3cnccn3c2NC2CCCC2)cc1	27	-16	103	2	0	·
Cn1nc(C(F)(F)F)c(-c2ccc(Br)cc2)c1NC(=O)Nc1ccc(F)cc1F	-30	17	112	11	0	·
Cc1ccc(CNc2ccc3c(c2)ncn3C(C)(C)C)cc1	49*	2	100	-2	0	46*
CCc1ccc(NC(=O)C(C)OC(=O)c2ccc(N3CCCC3)c([N+](=O)[O-])c2)cc1 (stereo not drawn)	14	-9	107	-13	0	·
CC1=CCC2COC(c3ccc[n+](Cc4ccccc4)c3)C1C2 (stereo not drawn)	49*	6	99	-10	0	36
CC(C)(C)c1nn(-c2ccccc2)c2[nH]c(=O)c(CNc3ccc4c(c3)OCCO4)cc12	15	4	103	4	0	·
C=CCOC(=O)c1cc(-c2ccc(/C=C3\C(=O)NC(=O)C(C#N)=C3C)o2)ccc1Cl	·	·	115	·	·	·
CCc1ccc(CNC(=O)CCS(=O)(=O)Cc2ccccc2F)cc1	9	-11	89	15	0	·
CCN(CC)S(=O)(=O)c1ccc(NC(=S)NC(=O)CC(C)C)cc1	2	-1	·	17	0	·
CCN(CC)S(=O)(=O)c1ccc(N2CCOCC2)c(NC(=O)c2cc3ccccc3o2)c1	·	·	104	·	·	·

Compound activity deposited in PubChem by several laboratories.
